Paper PMC7862700, “An all-to-all approach to the identification of sequence-specific readers for epigenetic DNA modifications on cytosine”

How the values were obtained:
Assay in all cases: DAPPL (digital affinity profiling via proximity ligation, sequencing); 10 mM Tris-HCl pH 7.5, 50 mM NaCl, 1 mM DTT, 4% glycerol, room temperature, 30 min; GST-TFs on glutathione beads, 16-mer random dsDNA library, 0.1% formaldehyde crosslink after washing; high values mean tight binding
Settings in all cases: protein: recombinant; tags: N-terminal GST; dsDNA, one strand shown
FLI1 = molecular target: T1, FLI1 (Homo sapiens, UniProt Q01543 1-452)
T1 sequence: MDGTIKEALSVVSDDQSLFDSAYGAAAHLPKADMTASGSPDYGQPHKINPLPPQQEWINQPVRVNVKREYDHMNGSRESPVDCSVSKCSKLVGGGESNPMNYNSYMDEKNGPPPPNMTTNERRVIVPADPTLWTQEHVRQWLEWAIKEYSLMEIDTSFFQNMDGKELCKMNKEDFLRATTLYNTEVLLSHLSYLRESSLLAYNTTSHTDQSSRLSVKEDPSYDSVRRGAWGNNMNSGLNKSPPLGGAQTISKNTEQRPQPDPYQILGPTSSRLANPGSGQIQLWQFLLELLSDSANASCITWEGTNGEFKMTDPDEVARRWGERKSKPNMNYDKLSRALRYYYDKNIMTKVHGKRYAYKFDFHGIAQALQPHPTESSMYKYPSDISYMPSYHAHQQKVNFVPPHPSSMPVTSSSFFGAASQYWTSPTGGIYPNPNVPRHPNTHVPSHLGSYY
Summary of the method: (§1)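 Beads coated with glutathione captured GST-fused human transcription factors that had been expressed in yeast, and the factors were then given DNA barcodes and pooled with a tag-only sample. The pools were incubated with 200 nmole of a random double-stranded 16-mer DNA library in Tris/NaCl/DTT/glycerol buffer for 30 min at room temperature, washed, crosslinked with 0.1% formaldehyde and proximity-ligated with BsaI/T4 ligase at 37 °C for 1 h. PCR amplification and Illumina NextSeq500 sequencing came last. Binding signal is each hexamer's read frequency for a factor divided by its frequency for the tag-only sample.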

SPI1 = SPI1 (Homo sapiens, UniProt P17947 1-270)
Summary of the method: as §1

ELK3 = molecular target: T2, ELK3 (Homo sapiens, UniProt P41970 1-407)
T2 sequence: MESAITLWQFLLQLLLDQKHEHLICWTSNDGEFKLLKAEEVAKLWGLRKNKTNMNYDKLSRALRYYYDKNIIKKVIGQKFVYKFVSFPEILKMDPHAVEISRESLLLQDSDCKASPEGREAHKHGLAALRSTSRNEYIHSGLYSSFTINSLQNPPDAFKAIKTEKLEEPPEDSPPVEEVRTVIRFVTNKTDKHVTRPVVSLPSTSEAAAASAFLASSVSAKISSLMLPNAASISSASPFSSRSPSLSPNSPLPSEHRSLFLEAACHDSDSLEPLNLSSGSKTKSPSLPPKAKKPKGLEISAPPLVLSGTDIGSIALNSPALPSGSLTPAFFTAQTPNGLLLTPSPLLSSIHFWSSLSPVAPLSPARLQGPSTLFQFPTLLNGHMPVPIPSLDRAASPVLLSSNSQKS
Summary of the method: as §1

ELF5 = molecular target: T3, ELF5 (Homo sapiens, UniProt Q9UKW6-2 1-255)
T3 sequence: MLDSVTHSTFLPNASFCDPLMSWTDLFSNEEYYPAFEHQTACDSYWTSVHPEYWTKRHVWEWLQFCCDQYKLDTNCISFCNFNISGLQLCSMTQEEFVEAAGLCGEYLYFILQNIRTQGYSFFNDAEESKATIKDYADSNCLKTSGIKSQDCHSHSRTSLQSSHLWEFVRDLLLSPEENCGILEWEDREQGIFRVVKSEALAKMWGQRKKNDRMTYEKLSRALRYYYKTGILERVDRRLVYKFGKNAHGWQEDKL
Summary of the method: as §1

CRX = CRX (Homo sapiens, UniProt O43186 1-299)
Sequence of CRX (O43186 whole entry): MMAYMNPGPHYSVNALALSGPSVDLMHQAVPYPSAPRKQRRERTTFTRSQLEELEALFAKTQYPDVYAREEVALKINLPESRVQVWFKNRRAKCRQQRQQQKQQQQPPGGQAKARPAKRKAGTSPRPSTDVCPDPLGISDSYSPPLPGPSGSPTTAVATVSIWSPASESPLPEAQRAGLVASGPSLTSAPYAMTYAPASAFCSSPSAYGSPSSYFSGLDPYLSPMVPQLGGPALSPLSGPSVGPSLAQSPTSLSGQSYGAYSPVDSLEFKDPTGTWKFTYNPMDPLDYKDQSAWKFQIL
Summary of the method: as §1

Sequence	binding signal (FLI1)	binding signal (SPI1)	binding signal (ELK3)	binding signal (ELF5)	binding signal (CRX)
CATTGT	1.2 fold enrichment (6-mer frequency, TF over GST control)	1.04 fold enrichment (6-mer frequency, TF over GST control)	1.08 fold enrichment (6-mer frequency, TF over GST control)	1.1 fold enrichment (6-mer frequency, TF over GST control)	
CACATG	1.18 fold enrichment (6-mer frequency, TF over GST control)	1.11 fold enrichment (6-mer frequency, TF over GST control)	1.14 fold enrichment (6-mer frequency, TF over GST control)	1.02 fold enrichment (6-mer frequency, TF over GST control)	
TCAAGC	1.03 fold enrichment (6-mer frequency, TF over GST control)		1.09 fold enrichment (6-mer frequency, TF over GST control)		1.06 fold enrichment (6-mer frequency, TF over GST control)
TCGTCC	1.1 fold enrichment (6-mer frequency, TF over GST control)	1.03 fold enrichment (6-mer frequency, TF over GST control)	1.18 fold enrichment (6-mer frequency, TF over GST control)	1.02 fold enrichment (6-mer frequency, TF over GST control)	
GCTAAC	1.11 fold enrichment (6-mer frequency, TF over GST control)	1.1 fold enrichment (6-mer frequency, TF over GST control)	1.18 fold enrichment (6-mer frequency, TF over GST control)		
ACGCGG	1.04 fold enrichment (6-mer frequency, TF over GST control)	1.02 fold enrichment (6-mer frequency, TF over GST control)	1.05 fold enrichment (6-mer frequency, TF over GST control)	1.07 fold enrichment (6-mer frequency, TF over GST control)	
CCAAGC	1.01 fold enrichment (6-mer frequency, TF over GST control)				
GTAACC	1.04 fold enrichment (6-mer frequency, TF over GST control)	1.01 fold enrichment (6-mer frequency, TF over GST control)	1.04 fold enrichment (6-mer frequency, TF over GST control)	1.07 fold enrichment (6-mer frequency, TF over GST control)	
TGGGCA	1.05 fold enrichment (6-mer frequency, TF over GST control)	1.08 fold enrichment (6-mer frequency, TF over GST control)	1.19 fold enrichment (6-mer frequency, TF over GST control)		
CGTTGT	1.15 fold enrichment (6-mer frequency, TF over GST control)			1.07 fold enrichment (6-mer frequency, TF over GST control)	
TGCAAG	1.09 fold enrichment (6-mer frequency, TF over GST control)	1 fold enrichment (6-mer frequency, TF over GST control)		1.05 fold enrichment (6-mer frequency, TF over GST control)	
ACGGTA	1.02 fold enrichment (6-mer frequency, TF over GST control)			1.05 fold enrichment (6-mer frequency, TF over GST control)	
GGTACA	1.03 fold enrichment (6-mer frequency, TF over GST control)			1 fold enrichment (6-mer frequency, TF over GST control)	
TGGCTG	1.11 fold enrichment (6-mer frequency, TF over GST control)	1.02 fold enrichment (6-mer frequency, TF over GST control)		1.01 fold enrichment (6-mer frequency, TF over GST control)	
CAGCCT	1.14 fold enrichment (6-mer frequency, TF over GST control)	1.03 fold enrichment (6-mer frequency, TF over GST control)			1.06 fold enrichment (6-mer frequency, TF over GST control)
ACCGGC	1.07 fold enrichment (6-mer frequency, TF over GST control)	1.17 fold enrichment (6-mer frequency, TF over GST control)	1.11 fold enrichment (6-mer frequency, TF over GST control)	1.11 fold enrichment (6-mer frequency, TF over GST control)	
CAATGG	1.14 fold enrichment (6-mer frequency, TF over GST control)	1.04 fold enrichment (6-mer frequency, TF over GST control)			
CAGCAT	1.04 fold enrichment (6-mer frequency, TF over GST control)		1.19 fold enrichment (6-mer frequency, TF over GST control)		

Sequence	binding signal (FLI1)	binding signal (SPI1)	binding signal (ELK3)	binding signal (ELF5)	binding signal (CRX)
CGCACG	1.1 fold enrichment (6-mer frequency, TF over GST control)		1.02 fold enrichment (6-mer frequency, TF over GST control)	1.02 fold enrichment (6-mer frequency, TF over GST control)	
GGCTAC	1.17 fold enrichment (6-mer frequency, TF over GST control)		1.19 fold enrichment (6-mer frequency, TF over GST control)	1.16 fold enrichment (6-mer frequency, TF over GST control)	
ATAGCC	1.03 fold enrichment (6-mer frequency, TF over GST control)		1.01 fold enrichment (6-mer frequency, TF over GST control)		1.02 fold enrichment (6-mer frequency, TF over GST control)
AGCGCT	1.1 fold enrichment (6-mer frequency, TF over GST control)		1.14 fold enrichment (6-mer frequency, TF over GST control)	1 fold enrichment (6-mer frequency, TF over GST control)	1.01 fold enrichment (6-mer frequency, TF over GST control)
TCACCG	1.06 fold enrichment (6-mer frequency, TF over GST control)	1.06 fold enrichment (6-mer frequency, TF over GST control)	1.13 fold enrichment (6-mer frequency, TF over GST control)	1.01 fold enrichment (6-mer frequency, TF over GST control)	
GGTGGT	1.05 fold enrichment (6-mer frequency, TF over GST control)		1.03 fold enrichment (6-mer frequency, TF over GST control)		
GCACAC	1.02 fold enrichment (6-mer frequency, TF over GST control)				
ACGCCG	1.15 fold enrichment (6-mer frequency, TF over GST control)	1.09 fold enrichment (6-mer frequency, TF over GST control)	1.11 fold enrichment (6-mer frequency, TF over GST control)		
TGCGCC	1.17 fold enrichment (6-mer frequency, TF over GST control)	1.22 fold enrichment (6-mer frequency, TF over GST control)	1.07 fold enrichment (6-mer frequency, TF over GST control)	1.11 fold enrichment (6-mer frequency, TF over GST control)	
CGCGTA	1.07 fold enrichment (6-mer frequency, TF over GST control)				
GCAAAC	1.04 fold enrichment (6-mer frequency, TF over GST control)	1.07 fold enrichment (6-mer frequency, TF over GST control)	1.04 fold enrichment (6-mer frequency, TF over GST control)		
CGTCCA	1.13 fold enrichment (6-mer frequency, TF over GST control)	1.03 fold enrichment (6-mer frequency, TF over GST control)	1.13 fold enrichment (6-mer frequency, TF over GST control)		
AACCGC	1.15 fold enrichment (6-mer frequency, TF over GST control)	1.04 fold enrichment (6-mer frequency, TF over GST control)	1.07 fold enrichment (6-mer frequency, TF over GST control)	1 fold enrichment (6-mer frequency, TF over GST control)	1.02 fold enrichment (6-mer frequency, TF over GST control)
GGTCAC	1.08 fold enrichment (6-mer frequency, TF over GST control)				
CCCGTC	1.12 fold enrichment (6-mer frequency, TF over GST control)	1.11 fold enrichment (6-mer frequency, TF over GST control)		1.12 fold enrichment (6-mer frequency, TF over GST control)	
TCAGTT	1.02 fold enrichment (6-mer frequency, TF over GST control)		1.09 fold enrichment (6-mer frequency, TF over GST control)		
CGCGTT	1.1 fold enrichment (6-mer frequency, TF over GST control)		1.06 fold enrichment (6-mer frequency, TF over GST control)	1.02 fold enrichment (6-mer frequency, TF over GST control)	
AGGACC	1.13 fold enrichment (6-mer frequency, TF over GST control)		1.15 fold enrichment (6-mer frequency, TF over GST control)	1.1 fold enrichment (6-mer frequency, TF over GST control)	
